Data reported in PubChem BioAssay (NCATS).
Where “and” joins values, the source holds several entries; their conditions need not be identical. Identical values can stand only once. Inconclusive results are not listed. A call without a number means that no potency is given here. Some compounds were tested as several samples or in several runs, with calls that do not always agree. Calls of active or inactive are those of the source. The call rests on the fitted dose curve; in most records, active means well fitted curve in the direction sought with a large enough effect; inconclusive means small, poorly fitted or top-dose-only effect, or another doubt; inactive means no such curve, though single readings can be large; an effect the other way counts as inactive or inconclusive.

Key:
[1] = Viability qHTS for spleen associated tyrosine kinase inhibitor (SYKi) naive MV4-11 cells (AID 1963823); further: nearly all actives have a fitted effect of over 40% in size; further: potency means the concentration at half of the fitted maximal effect
How it was run: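 Luminescence from CellTiter-Glo, developed 10 min at room temperature, gave viability of MV4-11 cells never exposed to SYK inhibitor. Cells (500/well) had been incubated with compounds for 72 hr under standard culture conditions.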

[2] = Viability qHTS for spleen associated tyrosine kinase inhibitor (SYKi) drug resistant MV4-11 cells (AID 1963824); further: nearly all actives have a fitted effect of over 35% in size; further: potency means the concentration at half of the fitted maximal effect
How it was run: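 CellTiter-Glo luminescence, read 10 min after reagent addition, reports viability after a 72 hr compound exposure. Cells are an MV4-11 line made resistant to SYK inhibition, seeded at 500 per well onto compound-containing plates.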

[3] = Quantitative highthroughput screen to assess conditional lethalithy of NOMO1 cells grown in RPMI1640 with untreated serum (RPMI+s) (AID 1963876); further: nearly all actives have a fitted effect of over 35% in size; further: potency means the concentration at half of the fitted maximal effect
How it was run: (§1)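 Each medium arm—HPLM with 10% dialyzed FBS, or RPMI1640 with 5 mM glucose and 10% untreated or dialyzed FBS—was screened against an 11-point, 3-fold compound titration for 48 h at 37 °C, with CellTiter-Glo luminescence as endpoint.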

[4] = Quantitative highthroughput screen to assess conditional lethalithy of NOMO1 cells grown in RPMI1640 with dialyzed fetal bovine serum (RPMI+ds) (AID 1963877); further: nearly all actives have a fitted effect of over 30% in size; further: potency means the concentration at half of the fitted maximal effect; on Viability: series mostly up to about 46 µM
How it was run: as §1

[5] = Quantitative highthroughput screen to assess conditional lethalithy of NOMO1 cells grown in Human Plasma-Like Medium with dialyzed fetal bovine serum (HPLM+ds) (AID 1963878); further: nearly all actives have a fitted effect of over 35% in size; further: potency means the concentration at half of the fitted maximal effect
How it was run: as §1

[6] = Quantitative highthroughput screen to assess conditional lethalithy of P12 Ichikawa cells grown in Human Plasma-Like Medium with dialyzed fetal bovine serum (HPLM+ds) (AID 1963879); conditions: Potency: viability; further: nearly all actives have a fitted effect of over 35% in size; further: potency means the concentration at half of the fitted maximal effect; on Viability: series mostly up to about 46 µM
How it was run: as §1

[7] = Quantitative highthroughput screen to assess conditional lethalithy of P12 Ichikawa cells grown in RPMI1640 with dialyzed fetal bovine serum (RPMI+ds) (AID 1963880); conditions: Potency: P12-Ichikawa viability; further: nearly all actives have a fitted effect of over 35% in size; further: potency means the concentration at half of the fitted maximal effect
How it was run: as §1

[8] = Quantitative highthroughput screen to assess conditional lethalithy of P12 Ichikawa cells grown in RPMI1640 with untreated serum (RPMI+s) (AID 1963881); conditions: Potency: viability
How it was run: as §1

[9] = Cellular viability qHTS for adrenocortical cancer (ACC) cell line SW-13 (AID 1963989); conditions: SW-13 ACC cells viability, CellTiter-Glo, 48 h; activity (max response): stronger effect = lower value; further: nearly all actives have a fitted effect of over 65% in size; further: potency means the concentration at half of the fitted maximal effect;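 on activity (max response): cells grown in serum-free medium with ITS supplement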
How it was run: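 48 h treatment, SW-13 in ITS/DMEM serum-free; doses up to 46 uM; readout CellTiter-Glo luminescence; curve fit four-parameter logistic.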

[10] = Cellular viability qHTS for adrenocortical cancer (ACC) cell line NCI-H295R (AID 1963990); further: nearly all actives have a fitted effect of over 60% in size; further: potency means the concentration at half of the fitted maximal effect
How it was run: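 Compound titrations (up to 46 uM final) are applied to NCI-H295R cultures for 48 h at 37C. Viable cell number is estimated by CellTiter-Glo signal, normalised to DMSO and doxorubicin controls.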

[11] = Quantitative highthroughput screen to assess conditional lethalithy of SEM cells grown in Human Plasma-Like Medium with dialyzed fetal bovine serum (HPLM+ds) (AID 1963882)
How it was run: as §1

[12] = Quantitative highthroughput screen to assess conditional lethalithy of SEM cells grown in RPMI1640 with unreated serum (RPMI+s) (AID 1963883); further: nearly all actives have a fitted effect of over 35% in size; further: potency means the concentration at half of the fitted maximal effect
How it was run: as §1

[13] = Quantitative highthroughput screen to assess conditional lethalithy of SEM cells grown in RPMI1640 with dialyzed fetal bovine serum (RPMI+ds) (AID 1963884); further: nearly all actives have a fitted effect of over 35% in size; further: potency means the concentration at half of the fitted maximal effect; on Viability: series mostly up to about 46 µM
How it was run: as §1

SMILES	Potency [1]	Potency [2]	Potency [3]	Potency [4]	Potency [5]	Potency [6]	Potency [7]	Potency [8]	activity (max response) [9]	Potency [10]	Potency [11]	Potency [12]	Potency [13]	Potency [9]
CN1C(=O)C(Cc2c[nH]c3ccccc23)NC1=S (configuration not stated)	inactive	8.33 µM (active)	inactive	inactive	inactive	inactive	inactive	inactive	7.04% (inactive)	inactive	–	–	–	–
c1cc(OCCN2CCCCC2)cc(-c2n[nH]c3ccc(-c4ncn[nH]4)cc23)c1	0.651 µM (active)	1.16 µM (active)	inactive	inactive	inactive	inactive	inactive	inactive	–	inactive	–	–	–	–
O=c1[nH]nc(Sc2ncc([N+](=O)[O-])s2)n1-c1ccc2c(c1)OCCO2	2.35 µM (active)	2.35 µM (active)	9.35 µM (active)	8.33 µM (active)	9.35 µM (active)	14.8 µM (active)	9.35 µM (active)	–	–	6.31 µM (active)	8.33 µM (active)	7.43 µM (active)	8.33 µM (active)	17.8 µM (active)
Cc1cn[nH]c1	inactive	inactive and 18.6 µM (active)	inactive	inactive	16.6 µM (active)	inactive	inactive	inactive	12.7% (inactive) and 11.3% (inactive)	inactive	–	–	inactive	–
CC(C)Oc1cc(Nc2nc(N[C@@H](C)c3ccc(F)cn3)ncc2Cl)[nH]n1	0.058 µM (active)	372 nM (active) and 46.1 nM (active)	0.935 µM (active)	0.833 µM (active)	inactive	0.833 µM (active)	–	–	-7.04% (inactive)	inactive	–	0.526 µM (active)	0.332 µM (active)	–
CCC(C)n1ncn(-c2ccc(N3CCN(c4ccc(OC[C@H]5CO[C@](Cn6cncn6)(c6ccc(Cl)cc6Cl)O5)cc4)CC3)cc2)c1=O (some centres not stated)	2.88 µM (active)	1.59 µM (active)	inactive	inactive	inactive	inactive	–	inactive	-10.2% (inactive) and 8.84% (inactive)	inactive	–	inactive	–	–
